Laboratory results as given in publication doi:10.1101/2024.03.05.583629.

Target: pT7_6His-AlfaTag-ZIF268 (human, UniProt P18146 335-423)
Assay: PADIT-seq
Settings: dsDNA, one strand shown

Q: With “CTCGAGGATATCAAGATCTGGCCTCGGCGCGTGGTTGGGAACCTCTAGCTAGCCGACTCACTATAGGGATAATCGCCCTGAGCAAAGACC” as the sequence, how does the binding signal read?
A: 0.34 ± 0.0919 log2FC

Q: With “CTCGAGGATATCAAGATCTGGCCTCGGCGCGTGGGCCGGAACCTCTAGCTAGCCGACTCACTATAGGGATAATCGCCCTGAGCAAAGACC” as the sequence, how does the binding signal read?
A: 2.26 ± 0.0976 log2FC

Q: With “CTCGAGGATATCAAGATCTGGCCTCGGCGCGCGTGCGGGAACCTCTAGCTAGCCGACTCACTATAGGGATAATCGCCCTGAGCAAAGACC” as the sequence, how does the binding signal read?
A: 0.0362 ± 0.119 log2FC

Q: “CTCGAGGATATCAAGATCTGGCCTCGGCGCGGAGGCGGGAACCTCTAGCTAGCCGACTCACTATAGGGATAATCGCCCTGAGCAAAGACC” was tested. Which binding signal did it give?
A: 1.88 ± 0.11 log2FC

Q: With “CTCGAGGATATCAAGATCTGGCCTCGGCCGCCCTCGCGGAACCTCTAGCTAGCCGACTCACTATAGGGATAATCGCCCTGAGCAAAGACC” as the sequence, how does the binding signal read?
A: 0.0695 ± 0.102 log2FC

Q: “CTCGAGGATATCAAGATCTGGCCTCGGCACCTGGGCGGGAACCTCTAGCTAGCCGACTCACTATAGGGATAATCGCCCTGAGCAAAGACC” was tested. Which binding signal did it give?
A: 0.068 ± 0.0997 log2FC

Q: For “CTCGAGGATATCAAGATCTGGCCTCGGCAGATGGGCGGGAACCTCTAGCTAGCCGACTCACTATAGGGATAATCGCCCTGAGCAAAGACC”, which binding signal is on record?
A: 0.0303 ± 0.101 log2FC

Q: How did the binding signal turn out when “CTCGAGGATATCAAGATCTGGCCTCGGCGCGAGCGCGGGAACCTCTAGCTAGCCGACTCACTATAGGGATAATCGCCCTGAGCAAAGACC” was run?
A: 0.0892 ± 0.102 log2FC

Q: For “CTCGAGGATATCAAGATCTGGCCTCGGCGCGCCCGCGGGAACCTCTAGCTAGCCGACTCACTATAGGGATAATCGCCCTGAGCAAAGACC”, which binding signal is on record?
A: 0.783 ± 0.131 log2FC

Q: “CTCGAGGATATCAAGATCTGGCCTCGGCCGCCCATGGGGAACCTCTAGCTAGCCGACTCACTATAGGGATAATCGCCCTGAGCAAAGACC” was tested. Which binding signal did it give?
A: 0.0348 ± 0.099 log2FC
